# Measured values taken from PubChem BioAssay (Tox21).
# Several values for one entry are separate records, joined by “and”; a condition that tells them apart may be missing. Identical values can stand only once. Results filed as inconclusive are left out. A call without a number means that no potency is given here. More than one record can exist for a structure, and the calls need not agree. Activity calls are given as the source filed them. The call rests on the fitted dose curve; in most records, active means well fitted inhibition curve with a large enough effect in the repeat runs; inconclusive means weak or mixed curves, or effect the other way; inactive means no such curve, though single readings can be large or run the other way.
# Target: Nuclear receptor subfamily 1 group I member 3 (Homo sapiens) (UniProt Q14994)
# Experiment: qHTS assay to identify small molecule antagonists of the constitutive androstane receptor (CAR) signaling pathway (AID 1224838);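 further: HepG2 cells stably expressing hCAR with CYP2B6 luciferase reporter stimulated by CITCO; nearly all actives have a fitted effect of over 40% in size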
# Conditions: HepG2-CYP2B6-hCAR luciferase, CITCO-stimulated, 24 h; series mostly up to 92.4 µM; activity, negative = inhibition: at the top concentration
# Description: U.S. Tox21 Program National Center for Advancing Translational Sciences [NCATS] NIH Chemical Genomics Center [NCGC] U.S. Environmental Protection Agency [EPA] National Institutes of Environmental Health Sciences [NIEHS] National Toxicology Program [NTP] U.S. Food and Drug Administration [FDA] Tox21 Assay Overview: The constitutive androstane receptor (CAR) is a nuclear receptor which regulates multiple drug metabolizing enzymes (DMEs) and transporters. Activating CAR will generally increase the transcription and subsequent translation of CYP2B6 and CYP3A4. These two DMEs represent about 50% of the drug metabolizing potential in the body. When CAR is deactivated, the metabolizing potential in the body will decrease, subsequently increasing the toxicity in the body or lowering the therapeutic potential of a pro-drug. Recently, there have also been studies performed indicating CARs role in energy metabolism and cancer therapy. Therefore, inhibiting CARs activity could have a potential effect on diabetes and cancer. Identifying environmental toxins and compounds which modulate CAR, through the use of the Tox21 10K compound collection, will be an important step in determining the toxicity and potential therapeutic effects these factors will have on the human body.
# Tox21 Assay Protocol Summary: A double-stable (hCAR and CYP2B6-2.2kb) transfected cell line, derived from human hepatoma (HepG2) cells, was utilized for the duration of the quantitative high-throughput screens. The HepG2-CYP2B6-hCAR cells suspended in DMEM culture medium supplemented with 10% FBS, 5 ug/mL blasticidin, 0.5 mg/mL geneticin, 100 U/mL penicillin and 100 ug/mL streptomycin were dispensed at 2500 cells/4 uL/well in 1536-well white solid bottom plates using a Multidrop Combi. After the assay plates were incubated at 37 C/5% CO2 for 4 hrs, 23 nL of compounds at 15 concentrations (from 5-48 columns) or positive control (from 1 to 4 columns) were transferred to the assay plates using a Pintool station. One uL of CITCO, was added using a Flying Reagent Dispenser to generate a final concentration of 50 nM CITCO inside each well. After a 24 hr incubation period at 37 C/5% CO2, four uL of ONE-Glo reagent was added into the assay plates using a Flying Reagent Dispenser. After a 30 min incubation period at room temperature, the luminescence intensity in the assay plates was measured using a ViewLux plate reader.
# Potency means the concentration at half of the fitted maximal effect.
# Chain of Nuclear receptor subfamily 1 group I member 3 (Homo sapiens) (Q14994 whole entry, looked up): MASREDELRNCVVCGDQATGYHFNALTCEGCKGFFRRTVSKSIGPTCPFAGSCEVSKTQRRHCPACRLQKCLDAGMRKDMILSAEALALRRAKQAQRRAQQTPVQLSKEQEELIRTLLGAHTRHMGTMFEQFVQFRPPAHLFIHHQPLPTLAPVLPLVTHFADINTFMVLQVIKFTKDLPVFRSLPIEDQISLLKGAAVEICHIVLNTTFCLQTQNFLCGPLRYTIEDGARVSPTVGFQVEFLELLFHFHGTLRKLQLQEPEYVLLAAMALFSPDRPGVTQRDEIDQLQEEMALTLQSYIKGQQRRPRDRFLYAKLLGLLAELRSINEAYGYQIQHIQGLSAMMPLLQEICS
Structure (SMILES),Potency,"activity, negative = inhibition"
NC(=O)/N=N/C(N)=O,inactive,–
Cc1ccc(C)c(C)c1,inactive,–
ClC1=C(Cl)C(Cl)(Cl)C(Cl)=C1Cl,inactive,–
Oc1ccc2ccccc2c1N=Nc1ccccc1,inactive,–
CC1=C(CC(=O)O)c2cc(F)ccc2/C1=C\c1ccc(S(C)=O)cc1 (stereo not given),inactive,–
CC(C)(CO)COC(=O)C(C)(C)CO,inactive,–
CC1COc2ccccc2N1C(=O)C(Cl)Cl (stereo not given),inactive,–
C[C@@H](O)[C@H]1C(=O)N2C(C(=O)O)=C(S[C@@H]3CN[C@H](C(=O)N(C)C)C3)[C@H](C)[C@H]12,–,-7.19% [at 42.5 µM] (inactive)
COC(=O)c1ccc(C(=O)OC)cc1,6.95 µM (active) and inactive,–
CCCCOCCO,inactive,–
CCCCCCC(C)(C)S,inactive,–
O=C(Cl)c1c(Cl)c(Cl)c(C(=O)Cl)c(Cl)c1Cl,inactive,–
O=Nc1ccc(O)cc1,inactive,–
O=C1O[C@H](CO)[C@@H](O)[C@H](O)[C@H]1O,inactive,–
COC(=O)Nc1nc2ccc(Sc3ccccc3)cc2[nH]1,inactive,–
Nc1nc2ncc(CNc3ccc(C(=O)N[C@@H](CCC(=O)O)C(=O)O)cc3)nc2c(=O)[nH]1,inactive,–
CC1Cc2ccccc2N1NC(=O)c1ccc(Cl)c(S(N)(=O)=O)c1 (stereo not given),inactive,–
CCCCOCCOCCOC(=O)CCCCC(=O)OCCOCCOCCCC,inactive,–
O=C(O)c1cc(-c2ccccc2)nc2ccccc12,inactive,–
C=C(C)C(=O)OCC(CC)(COC(=O)C(=C)C)COC(=O)C(=C)C,inactive,–

Structure (SMILES),Potency,"activity, negative = inhibition"
CC[Si](OC(C)=O)(OC(C)=O)OC(C)=O,inactive,–
O=c1c(-c2ccc(O)cc2)coc2cc(O)ccc12,inactive,–
CCCCCCCCCCCCOCC1CO1 (stereo not given),inactive,–
CC(C)(N=C=O)c1cccc(C(C)(C)N=C=O)c1,inactive,–
CCCCNC(N)=O,inactive,–
NC(=O)NNc1ccccc1,inactive,–
S=c1nc[nH]c2nc[nH]c12,1.5 µM (active) and 3.35 µM (active),–
CCc1ccc(O)cc1,inactive,–
CCCCCCOC(C)=O,inactive,–
CCc1ccccc1O,inactive,–
CS(=O)(=O)c1ccc([C@@H](O)[C@@H](CO)NC(=O)C(Cl)Cl)cc1,inactive,–
CCC(C)C=O (stereo not given),inactive,–
O=C1CCCCC1,inactive,–
CC1CC(OC(=O)c2ccccc2O)CC(C)(C)C1 (stereo not given),inactive,–
Cc1cc(=O)[nH]c(C(C)C)n1,inactive,–
Cc1cc(O)c2c(c1)C(=O)c1cc(O)cc(O)c1C2=O,inactive,–
Cc1ccc(C(=O)O)o1,inactive,–
CC1=C(/C=C/C(C)=C/C=C/C(C)=C/CO)C(C)(C)CCC1,inactive,–
CC(=O)Nc1ccc(C(=O)O)cc1,inactive,–
NCCNCCNCCNCCN,inactive,–
